Screening data from PubChem BioAssay.
HTT cytoprotect – qHTS Multiplex Assay to Identify Dual Action Probes in a Cell Model of Huntington: Cytoprotection (ATP); PC12 HTT-Q103 induced, cytoprotection, ATP luminescence, 40 h; Potency, µM (highest dose often 56.4 µM), hits mostly activators; 0.14% of 230,000 active; also: nearly all actives have a fitted effect of over 45% in size
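Readout: ATPlite luminescence (ATP level). Model: stable PC12, inducible Htt exon1 Q103-GFP. Inducer: tebufenozide, 100 nM final. Compounds: dose series. No G418 in medium.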
IMPase inh – qHTS Assay for Identifying the Cell-Membrane Permeable IMPase Inhibitors | CHO-M1 cells, IP1 accumulation, HTRF TR-FRET ratio | 120,000 tested, under 10 active | inhibition (IP1 accumulation), % at 46.1 µM | AID 901, 2007 | Inositol monophosphatase 1 (Rattus norvegicus), P97697; active = well fitted curve in the direction sought with a large enough effect in the signal ratio, not every such curve was filed as active; inconclusive = small, poorly fitted or top-dose-only effect, or a change in a side signal; inactive = no such curve, though single readings can be large or run the other way; the % refers to the signal ratio;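 also: cells stimulated with carbachol in lithium chloride buffer; higher means more IMPase inhibition seen as more IP1 and lower FRET ratio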
Target sequence (P97697 whole entry, looked up): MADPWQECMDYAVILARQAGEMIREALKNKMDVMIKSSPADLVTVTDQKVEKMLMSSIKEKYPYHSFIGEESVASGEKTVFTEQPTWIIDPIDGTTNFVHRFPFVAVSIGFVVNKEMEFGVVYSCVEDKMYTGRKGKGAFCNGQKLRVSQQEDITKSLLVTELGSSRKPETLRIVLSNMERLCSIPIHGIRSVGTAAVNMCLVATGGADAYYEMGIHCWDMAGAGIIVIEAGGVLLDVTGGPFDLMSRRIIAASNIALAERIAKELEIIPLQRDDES
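In this qHTS, compounds (final up to 46 uM) act on CHO-M1 cells that are then activated through the M1 receptor with carbachol, in pH 7.4 buffer containing 50 mM LiCl, for 30 min. IP1 accumulation is quantified by the IP-One immunoassay.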
PNC inhibitor – High Content Assay for Compounds that inhibit the Assembly of the Perinucleolar Compartment; activity change (PNC), negative = inhibition, % at 10 µM; PC3M PTB-GFP, PNC prevalence imaging, 16 h; active compounds read low; 3.1% of 140,000 active;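 active = readout at or below -70, meaning at least 70% loss of cells showing the perinucleolar compartment, a nuclear body marking cancer cells; inconclusive = readout between -30 and a set limit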
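Compounds are pinned in duplicate onto adhered PC3M cells stably expressing GFP-tagged PTB and incubated 16 h at 37 C. Cells are then fixed, nuclei stained with Hoechst, and PNC-positive cells counted.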
HttQ103 aggreg – qHTS Multiplex Assay to Identify Dual Action Probes in a Cell Model of Huntington: Aggregate Formation (GFP); 1.1% of 220,000 active; Potency, µM (doses to about 46.1 µM), hits mostly inhibitors; PC12 HttQ103-GFP aggregates, Acumen cytometry, 40 h; AID 1688, 2009; also: nearly all actives have a fitted effect of over 60% in size
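Compounds (qHTS titration) were added to PC12 cells expressing an ecdysone-driven HTT exon 1 Q103–GFP fusion after induction with 100 nM tebufenozide. Aggregate formation was measured as GFP objects in cell lysates.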
NPSR antagonist – qHTS Assay for Antagonists of the Neuropeptide S Receptor: cAMP Signal Transduction; Q6W5P4; CHO-NPSR cells, cAMP TR-FRET, antagonist mode; Potency, µM (doses to about 38.3 µM), actives largely listed as inhibitors; 1% of 220,000 active; AID 1461, 2008; also: nearly all actives have a fitted effect of over 50% in size
Target sequence (Q6W5P4 whole entry, looked up): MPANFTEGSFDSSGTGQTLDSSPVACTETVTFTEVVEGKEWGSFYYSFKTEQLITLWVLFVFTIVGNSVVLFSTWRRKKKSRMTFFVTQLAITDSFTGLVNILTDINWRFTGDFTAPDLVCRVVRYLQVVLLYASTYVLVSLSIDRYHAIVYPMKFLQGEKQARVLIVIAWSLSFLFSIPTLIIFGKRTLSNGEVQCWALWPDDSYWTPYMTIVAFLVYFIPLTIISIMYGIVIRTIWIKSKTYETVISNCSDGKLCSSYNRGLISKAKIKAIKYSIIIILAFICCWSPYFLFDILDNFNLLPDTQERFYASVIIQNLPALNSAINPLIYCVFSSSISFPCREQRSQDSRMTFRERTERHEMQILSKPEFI
IMPase Li cell – qHTS Assay for Identifying the Cell-Membrane Permeable IMPase Inhibitors: Potentiation with Lithium; CHO-M1 cells, IP1 TR-FRET (IP-One), carbachol + lithium; Potency, µM (top dose mostly 59.4 µM), most hits filed as inhibitors; 0.35% of 210,000 active;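 also: IP1 builds up when IMPase is blocked and the TR-FRET signal falls; nearly all actives have a fitted effect of over 50% in size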
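CHO cells stably expressing M1 receptor (2000/well) were cultured 16–30 h, then exposed to compounds with a small lithium addition for 30 min at 37C. IP1 was measured by TR-FRET competition; AC50 from Hill fits.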
Each line names hits and unclear results; the compound was inactive in the other large screens. This is a sample that favours compounds with a hit; in the whole collection about 3.4% have one here. Unless noted, calls follow the shape of the dose curve; as a rule, active = well fitted curve in the direction sought with a large enough effect; inconclusive = small, poorly fitted or top-dose-only effect, or another doubt; inactive = no such curve, though single readings can be large; an effect the other way counts as inactive or inconclusive.

COc1ccc(S(=O)(=O)Nc2ccccc2C(=O)NC(C)(C)C)cc1OC	PNC inhibitor -112
CCN(CC)S(=O)(=O)c1ccc(NC(=S)NC(=O)CC(C)C)cc1	PNC inhibitor -83 (no result: HTT cytoprotect, IMPase inh)
O=C(O)C(Cl)(c1ccccc1)c1ccccc1	none (no result: IMPase inh, PNC inhibitor, HttQ103 aggreg, NPSR antagonist)
Cc1ccc(NS(=O)(=O)c2ccc(C(=O)N3CCCN(C)CC3)cc2)cc1	PNC inhibitor -100
C=CCc1cccc(/C=N/NC(=O)CNc2cccc3ccccc23)c1O	PNC inhibitor -84 (no result: IMPase inh)
O=c1c2ccccc2nc(SCc2nc3ccccc3s2)n1Cc1ccco1	PNC inhibitor -85, NPSR antagonist inconclusive
Cc1sc(NC(=O)C2CCCC2)c(C#N)c1C	PNC inhibitor inconclusive (no result: HTT cytoprotect, IMPase inh)
COc1ccc(C2CC(C(F)(F)F)n3nc(C(=O)N(C)Cc4cn(C)nc4C)c(Cl)c3N2)cc1 (stereo not drawn)	PNC inhibitor inconclusive
Cc1cc(-c2ccccc2)nc(N2CCC(C(=O)NC(C)C)CC2)n1	PNC inhibitor -100
COCCNC(=O)C(c1ccc(F)cc1)N(CCOC)C(=O)CCC(=O)Nc1nccs1 (stereo not drawn)	PNC inhibitor -108
Cc1sc(NC(=O)C2CCCO2)c(C#N)c1C (stereo not drawn)	PNC inhibitor -92
CCOc1ccccc1-c1ccc(C(=O)O)o1	none (no result: IMPase inh, PNC inhibitor, HttQ103 aggreg, NPSR antagonist)
COC(=O)[C@@]1(Cc2ccccc2)[C@@H]2C(=CC(=O)[C@H]2CC(=O)C(=O)N(C)C)CN1C(=O)c1ccccc1	HTT cytoprotect inconclusive, HttQ103 aggreg inconclusive (no result: IMPase inh)
Cc1cc(C)n(-c2nc(C)nc(N)n2)n1	PNC inhibitor inconclusive, HttQ103 aggreg 0.794µM
O=P(c1ccccc1)(c1ccccc1)c1nc(-c2ccccc2)oc1NCc1ccccc1	HttQ103 aggreg 11µM, NPSR antagonist inconclusive (no result: IMPase inh, PNC inhibitor)
Nn1c(Cc2ccccc2F)nnc1SCC(=O)N1CC(=O)Nc2ccccc21	PNC inhibitor -100
COc1ccc(NC(=O)Nc2nc(C)cc(C)n2)c(OC)c1	HttQ103 aggreg 28µM (no result: HTT cytoprotect, IMPase inh, PNC inhibitor, IMPase Li cell)
CC(=O)c1cccc(Nc2nc(-c3cccc([N+](=O)[O-])c3)cs2)c1	PNC inhibitor -85, HttQ103 aggreg inconclusive
CN1CCN(c2ncc3ncc(=O)n(C4CC4)c3n2)CC1	none (no result: IMPase inh, PNC inhibitor, HttQ103 aggreg, NPSR antagonist)
C=CCNC(=O)/C(=C\C=C\c1ccccc1)NC(=O)c1ccc(OCCCC)cc1	HTT cytoprotect inconclusive, PNC inhibitor -104.8
COC(=O)[C@@]1(Cc2ccc(F)cc2)[C@@H]2C(=CC(=O)[C@H]2CC(=O)C(=O)N(C)C)CN1C(=O)c1ccccc1	HTT cytoprotect 4µM (no result: IMPase inh, PNC inhibitor, HttQ103 aggreg, NPSR antagonist)
C=CCCCCCCCCC(=O)OC	none (no result: IMPase inh, PNC inhibitor, NPSR antagonist, IMPase Li cell)
CN(C)S(=O)(=O)c1ccc(C(=O)Nc2nnc(SCc3cccc4ccccc34)s2)cc1	PNC inhibitor -134 (no result: IMPase inh)
CCOC(=O)CSc1nc(-c2ccc(F)cc2)cc(C(F)(F)F)c1C#N	none (no result: HTT cytoprotect, PNC inhibitor, HttQ103 aggreg, NPSR antagonist, IMPase Li cell)
CN1CCc2c(sc3c2C(=O)NC(c2cn(Cc4ccccc4)c4ccccc24)N3)C1 (stereo not drawn)	PNC inhibitor -103.5, HttQ103 aggreg inconclusive
CC(Sc1ccc2ccccc2n1)C(=O)O (stereo not drawn)	IMPase inh inconclusive, NPSR antagonist inconclusive, IMPase Li cell 8.9µM
C=CCOCCN(C)C1=NS(=O)(=O)c2cc([N+](=O)[O-])ccc21	none (no result: IMPase inh, PNC inhibitor)
Cc1ccc2[nH]c(=O)c(CN(Cc3nnnn3Cc3ccccc3)C3CCCC3)cc2c1	HttQ103 aggreg 0.89µM
COc1cc(C2CC(=O)Nc3cc4c(cc32)OCCO4)cc(OC)c1O (stereo not drawn)	none (no result: HTT cytoprotect, PNC inhibitor, HttQ103 aggreg, NPSR antagonist, IMPase Li cell)
CCC(=O)OCC(=O)C1(OC(=O)CC)C(C)CC2C3C(Cl)CC4=CC(=O)C=C[C@@]4(C)C3C(O)C[C@@]21C (stereo partly drawn)	none (no result: IMPase inh, PNC inhibitor, HttQ103 aggreg, NPSR antagonist)
COc1ccc2c(C)cc(SCc3c(C)noc3C)nc2c1	PNC inhibitor -111
CCN(CC)S(=O)(=O)c1ccc(Cl)c(NC(=O)c2ccc(C#N)cc2)c1	PNC inhibitor -97 (no result: IMPase inh)
Cc1ccc(NC(=S)N(C)C)cc1C	none (no result: IMPase inh, PNC inhibitor, IMPase Li cell)
CCCCCCCc1cc2c(cn1)C(=O)C(C)(OC(C)=O)C(O)=C2Cl (stereo not drawn)	none (no result: IMPase inh, PNC inhibitor, HttQ103 aggreg, NPSR antagonist)
CCOc1cc(/C=N/Nc2nc(N3CCCC3)nc(N3CCCC3)n2)ccc1O	PNC inhibitor inconclusive, HttQ103 aggreg inconclusive, NPSR antagonist 13µM
COc1cc(Cl)cc(/C=C/c2ccc3ccccc3n2)c1OC(C)=O	PNC inhibitor -101, HttQ103 aggreg inconclusive (no result: IMPase inh)
O=c1c2ccccc2nc(SCc2ccccc2)n1Cc1ccco1	none
O=C(CS(=O)(=O)c1ccccc1)Nc1ccc(N2CCOCC2)cc1	none (no result: IMPase inh, PNC inhibitor)
CCCNC(=O)OC[C@H]1O[C@@H](CCO/N=C2/C[C@@H](O)[C@@H](O)[C@@H]3[C@@H]4C(=O)N(CC)C(=O)[C@H]4CC[C@@H]23)C=C[C@@H]1Oc1ccc(OC)cc1	none (no result: IMPase inh, PNC inhibitor, HttQ103 aggreg, NPSR antagonist, IMPase Li cell)
CCN(CC)C(=S)NC(=O)c1ccc(OC)c(Br)c1	none (no result: IMPase inh)
CCCCN(CC)CCNC(=O)Cn1cnc2sc(C)c(S(=O)(=O)N3CCOCC3)c2c1=O	PNC inhibitor -100
CC(C)C(NC(=O)c1ccccc1)C(=O)NC1=NCCS1 (stereo not drawn)	PNC inhibitor inconclusive
O=C(Nc1cccnc1)C1(F)C(F)(F)C(F)(F)C(F)(F)C(F)(F)C1(F)F	HttQ103 aggreg 6.3µM, NPSR antagonist inconclusive
c1ccc(-c2csc3ncnc(NCCCN4CCOCC4)c23)cc1	none
NC(=S)N/N=C1/CCSc2ccc3ccccc3c21	none (no result: IMPase inh, PNC inhibitor)
C=CCn1c2ccccc2n2nc(C)c(=O)nc12	PNC inhibitor -100
O=C(CSc1c2c(nc3ccccc13)CCC2)N1CCCC1	HTT cytoprotect 10µM, HttQ103 aggreg inconclusive (no result: IMPase inh, PNC inhibitor)
COC(=O)c1cccc(Oc2nc3c(c(=O)n(C)c(=O)n3C)n2C(C)C)c1	PNC inhibitor -97, IMPase Li cell inconclusive
COCCCn1c(SCC(=O)Nc2ccc(C)cc2)nc2ccccc2c1=O	none (no result: IMPase inh, PNC inhibitor)
Cc1cc(C(=O)OCC(=O)c2ccc(Br)s2)c(C)o1	none
CCN(CC)CCNc1nc2c(c(=O)[nH]c(=O)n2C)n1CC(O)COc1ccc(Cl)cc1Cl (stereo not drawn)	PNC inhibitor -84
O=C(Cn1ccnc1[N+](=O)[O-])NCCO	HTT cytoprotect inconclusive (no result: PNC inhibitor, NPSR antagonist)
CCC(c1nnnn1Cc1ccco1)N(CCc1ccccc1)Cc1cc2cc(C)ccc2[nH]c1=O (stereo not drawn)	HttQ103 aggreg 28µM, NPSR antagonist inconclusive (no result: IMPase Li cell)
COc1cccc(N(C(=O)CCl)C(C(=O)NCCc2ccccc2)c2cccs2)c1 (stereo not drawn)	HttQ103 aggreg 22.4µM (no result: IMPase inh)
CCC(CC)C(=O)Nc1cccc(C(=O)NCCc2ccccc2)c1	none (no result: IMPase inh, PNC inhibitor)
C=CCn1c(Cc2c[nH]c3ccccc23)nnc1SCC(=O)NCc1ccccc1	none
